Only some compounds are listed: those with a hit (about 3.1% of all), similar ones and a draw of the others.
ALOX12 inhib – inhibitors of human 12-lipoxygenase (ALOX12). P18054. purified 12-hLO, xylenol orange hydroperoxide absorbance. Potency, µM (series often up to 57.1 µM), for inactives: at the highest dose activity change, negative = inhibition, most hits filed as inhibitors. 150,000 compounds, 0.12% hits; note: potency is the fitted concentration of half-maximal effect; nearly all actives have a fitted effect of over 55% in size
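150 nM 12hLO, 25 mM Hepes pH 7.0 + 0.01% Triton X-100; cpd preinc 15 min RT; 40 uM arachidonic acid, 30 min RT; Fe-XO 30 min; A573/A405 ratio as read-out.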
ALOX15B inhib – inhibitors of human 15-lipoxygenase 2 (ALOX15B). O15296. purified 15hLO-2, xylenol orange hydroperoxide absorbance. Potency, µM (titrated, usually from 57.1 µM), inactives show top-dose activity change, negative = inhibition, hits mostly inhibitors. 110,000 compounds, 0.56% hits. AID 881; note: potency is the fitted concentration of half-maximal effect; nearly all actives have a fitted effect of over 60% in size
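Purified human 15hLO-2 (50 nM) preincubated 15 min with compound, then 45 uM arachidonic acid for 90 min at RT in 25 mM Hepes pH 7.5, 0.01% Triton X-100. Hydroperoxide detected by Fe-xylenol orange; 573/405 nm absorbance ratio.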
PNC inhibitor – inhibitors of perinucleolar compartment assembly. activity change (PNC), negative = inhibition, % at 10 µM. 140,000 compounds, 3.1% hits. PC3M PTB-GFP, PNC prevalence imaging, 16 h; active compounds read low;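 active = readout at or below -70, meaning at least 70% loss of cells showing the perinucleolar compartment, a nuclear body marking cancer cells; inconclusive = readout between -30 and a set limit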;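 note: plate controls were DMSO wells for no effect and camptothecin positive control wells for full effect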
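Compounds are pinned in duplicate onto adhered PC3M cells stably expressing GFP-tagged PTB and incubated 16 h at 37 C. Cells are then fixed, nuclei stained with Hoechst, and PNC-positive cells counted.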
* marks the source's active call; other numbers are inactive results; ? = inconclusive; nt = no result given; [ ] = dose if it differs, or a comment. Unless noted, calls come from the whole dose curve; as a rule, active = well fitted curve in the direction sought with a large enough effect; inconclusive = small, poorly fitted or top-dose-only effect, or another doubt; inactive = no such curve, though single readings can be large; an effect the other way counts as inactive or inconclusive. Unless noted, % is set by controls: 0 for no effect and ±100 for the full control effect.

SMILES	ALOX12 inhib	ALOX15B inhib	PNC inhibitor
N[C@@H]1CCc2cc(O)c(O)cc2C1	1%	?	nt
C=CCc1c(C)[nH]c(=S)c(C#N)c1C	-24%	13µM*	28
COC(=O)C1(O)CC2OC1(C)n1c3ccccc3c3c4c(c5c6ccccc6n2c5c31)C(=O)NC4 (stereo unspecified)	-2%[0.00818 µM]	0%[0.0915 µM]	nt
CC(C)c1nccn1Cc1ccc(Cl)cc1Cl	5%[11.4 µM]	-1%[11.4 µM]	nt
CCCC1C(C#N)=C(N)Oc2c1c(=O)oc1ccccc21 (stereo unspecified)	-1%	nt	-98*
ClC=CCl	0%	-13%	nt
Cc1nccc2c1[nH]c1ccccc12	-5%	33%	nt
CC12CN3CC(C)(CN(C1)C3c1cccs1)C2O (stereo unspecified)	2%	-4%	-107*
COC(=O)[C@@H]1[C@@H](C(=O)OC)C2(c3ccccc3-c3ccccc32)N(c2ccc(Cl)cc2)N1C#N	4%	nt	-11
Clc1ccc(CNC2CN3CCC2CC3)cc1 (stereo unspecified)	-1%	nt	-80*
CCOc1cc(-c2nc3c(C)cccn3c2NCC2CCCO2)ccc1O (stereo unspecified)	-5%	-17%	7
COc1ccc(C(C)=O)cc1CC(C(=O)c1ccc(F)cc1)N(C)C (stereo unspecified)	-6%	nt	-93*
CC(C)(O)[C@H]1[C@H]2OC(=O)[C@@H]1[C@]1(O)C[C@H]3O[C@]34C(=O)O[C@H]2[C@]14C (tested in a mixture with another compound)	5%	-6%	nt
O=C(N[C@H]1CN2CCC1CC2)c1ccc(Cl)cc1	-2%	29%	nt
O=C(O)C(O)(c1ccc(-c2ccccc2)cc1)c1ccc(-c2ccccc2)cc1	-9%[11.4 µM]	-12%[11.4 µM]	nt
C[N+](C)(C)CC#CCN1CCCC1=O	?	-7%	nt
CCOC(=O)CC(SP(=O)(OC)OC)C(=O)OCC (stereo unspecified)	-3%	-6%	nt
CCCCN(Cc1ccccc1)C1CCN(CCc2ccccc2)CC1	-10%	nt	110
COC(=O)CSC1=NP(=S)(SCC(=O)OC)N2CCCC2=C1C#N (stereo unspecified)	-9%	-9%	-127*
CC(C)N[C@@H](C)Cc1ccc(I)cc1	-3%	16%	nt
CCCC(C)C1C(C#N)=C(N)Oc2c1c(=O)oc1ccccc21 (stereo unspecified)	-5%	0%	13
C(=NC1CCCCC1)=NC1CCCCC1	-1%	-6%	nt
CC1=C(C(=O)OC(C)C)[C@]2(C(=O)N(CC(N)=O)c3ccccc32)C(C#N)=C(N)O1	-4%	nt	-100*
CC1CCCN(C(=O)CCl)C1 (stereo unspecified)	0%	nt	-116*
CC(=O)c1ccc(-c2ccccc2)cc1	1%	nt	-88*
Cc1c2ccncc2c(C)c2c1[nH]c1ccccc12	?	23%	-115*
